In PubChem BioAssay:
Values joined by “and” are separate entries in the source; they are usually repeats but may differ in a detail not shown here. Equal values may be shown once. Values without a mark were called inactive. No rule for the calls is given here.

Key:
[1] = system: Aerobactin synthetase IucA (Klebsiella pneumoniae hvKP1); experiment: Biochemical IucA enzyme inhibition primary screen of the Spectrum library (AID 1346200); details: malachite green pyrophosphate, A620, at 8 µM, stronger effect = lower value;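 also: 100% = wells without compound and 0% = wells lacking enzyme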
[2] = system: Aerobactin synthetase IucA (Klebsiella pneumoniae, hypervirulent); experiment: IucA enzyme inhibition, biochemical, LOPAC library, absorbance readout (AID 1346212); details: IucA enzyme assay, absorbance (OD) readout; stronger effect = lower value;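 tested at 8 µM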;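 also: 100% = no compound wells and 0% = no enzyme wells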

Row | Compound | activity remaining [1] | remaining activity [2] [%]
1 | CCC(C(N)=O)c1ccccc1 (stereo unspecified) | 119% | 
2 | CC1(C)CC[C@]2(C(=O)O)CC[C@]3(C)C(=CCC4[C@@]5(C)CC[C@H](O)[C@@](C)(CO)C5CC[C@]43C)C2C1 (stereo partly specified) | 97.3% | 
3 | C=CCSCC=C | 109% | 
4 | Cc1ccc(C)c(OCCCC(C)(C)C(=O)O)c1 | 116% | 
5 | O=C1CCC(N2C(=O)c3ccccc3C2=O)C(=O)N1 (stereo unspecified) | 117% | 
6 | NC(N)=NCCC[C@@H](NC(=O)[C@@H](N)Cc1ccc(O)cc1)C(=O)O | 110% | 
7 | C[C@H]1O[C@@H](O[C@H]2[C@@H](O)C[C@H](O[C@H]3[C@@H](O)C[C@H](O[C@H]4CC[C@]5(C)C6C[C@@H](O)[C@]7(C)[C@@H](C8=CC(=O)OC8)CC[C@]7(O)C6CC[C@@H]5C4)O[C@@H]3C)O[C@@H]2C)C[C@H](O)[C@@H]1O (stereo partly specified) | 118% | 
8 | C=CCSSSCC=C | 91.6% | 
9 | CC(=O)O[C@H]1CCC2(C)C3=C(CCC2C1(C)C)[C@]1(C)CCC(C(C)CCC=C(C)C)[C@@]1(C)CC3 (stereo partly specified) | 111% | 
10 | Cc1cc(O)c2c(c1)C(=O)c1cccc(O)c1C2=O | 107% | 
11 | C=CCS(=O)C[C@H](N)C(=O)O (stereo partly specified) | 125% | 
12 | COc1ccc2c(c1)O[C@H]1c3ccc(OC)cc3OC[C@@H]21 | 122% | 
13 | CC(=O)c1c(O)c(C)c(O)c2c1OC1=CC(=O)C(C(C)=O)C(=O)C12C (stereo unspecified) | 94.6% | 
14 | COC(=O)C1=C(C)NC(C)=C(C(=O)OCC(C)C)C1c1ccccc1[N+](=O)[O-] (stereo unspecified) | 118% | 
15 | NCCCC[C@H](N[C@@H](CCc1ccccc1)C(=O)O)C(=O)N1CCC[C@H]1C(=O)O | 114% | 
16 | C=C[C@@H](C1=CC(=O)C(OC)=C(OC)C1=O)c1ccccc1 | 128% | 
17 | Oc1ccc2c(c1)OCC1(O)Cc3cc(O)c(O)cc3C21 (stereo unspecified) | 91.6% | 
18 | COc1cc2c(cc1OC)C(=O)OC2 | 110% | 
19 | COC(=O)C(O)c1ccccc1 (stereo unspecified) | 108% | 
20 | O=C(O[C@@H]1Cc2c(O)cc(O)cc2O[C@@H]1c1cc(O)c(=O)c2c(O)c(O)cc([C@H]3Oc4cc(O)cc(O)c4C[C@H]3OC(=O)c3cc(O)c(O)c(O)c3)c2c1)c1cc(O)c(O)c(O)c1 | 108% | 
21 | CN(C)CCOC(c1ccc(Cl)cc1)c1ccccn1 (stereo unspecified) | 115% | 
22 | C[C@@H]1CC2C3CCC4=CC(=O)C=C[C@]4(C)[C@@]3(F)[C@@H](O)C[C@]2(C)[C@@]1(O)C(=O)COP(=O)(O)O (stereo partly specified) | 114% | 
23 | O=C(O[C@@H]1Cc2c(O)cc(O)cc2O[C@@H]1c1ccc(O)c(O)c1)c1cc(O)c(O)c(O)c1 | 107% | 
24 | C[C@@H]1CC[C@@]2(OC1)O[C@H]1CC3C4CC[C@H]5C[C@@H](O)CC[C@]5(C)C4CC[C@]3(C)[C@H]1[C@@H]2C (stereo partly specified) | 101% | 
25 | COC(=O)N/N=C/c1c[n+]([O-])c2ccccc2[n+]1[O-] | 109% | 
26 | COC(=O)C1=CO[C@@H](C)[C@@H]2CN3CC[C@]4(C(=O)Nc5ccccc54)C3CC12 (stereo partly specified) | 121% | 
27 | COC(=O)[C@@H]1OC(=O)C2OC23[C@@]1(C)CCC1[C@]2(C)C(C[C@@H](O)[C@]13C)C(C)(C)[C@H](OC(C)=O)C[C@@H]2OC(C)=O (stereo partly specified) | 96.4% | 

Row | Compound | activity remaining [1] | remaining activity [2] [%]
28 | COc1ccc2c(c1)OC[C@@H](Cc1ccc(OC)c(OC)c1)[C@@H]2O | 121% | 
29 | COc1ccc2c(c1)[C@@]1(C)CCC(=O)C[C@H]1CC2 | 101% | 
30 | CC(=O)O[C@]1(C(C)=O)CCC2C3C=C(C)C4=CC(=O)CCC4(C)C3CCC21C (stereo partly specified) | 98% | 
31 | CC1CC2C3CCC4=CC(=O)C=C[C@]4(C)[C@@]3(F)[C@@H](O)C[C@]2(C)[C@@]1(O)C(=O)CO (stereo partly specified) | 117% | 
32 | COc1c(Cl)ccc(Cl)c1C(=O)O | 108% | 
33 | O=c1[nH]c(=O)n(C2C[C@@H](O)[C@@H](CO)O2)cc1F (stereo partly specified) | 120% | 
34 | CC(C)(C)CC(C)(C)c1ccc(O)c(Cc2ccc(Cl)cc2Cl)c1 | 110% | 
35 | COc1ccc(-c2oc3cc(O[C@H]4O[C@H](CO)[C@@H](O)[C@H](O)[C@H]4O)c(OC)c(O)c3c(=O)c2OC)cc1O | 77.6% | 
36 | COc1cnc(NS(=O)(=O)c2ccc(N)cc2)nc1 | 113% | 
37 | COc1ccc2cc(CCC(C)=O)ccc2c1 | 99.8% | 
38 | Cc1cc(O)cc(=O)o1 | 116% | 
39 | CCCCCCOc1ccccc1C(N)=O | 96.8% | 
40 | O=c1c(-c2ccc(O)cc2)coc2c(C3O[C@H](CO)[C@@H](O)[C@H](O)[C@H]3O)c(O)ccc12 (stereo partly specified) | 105% | 
41 | COc1ccc2ccc(=O)oc2c1CC=C(C)C | 106% | 
42 | CC(=O)O[C@]1(C(C)=O)CCC2C3C[C@H](C)C4=CC(=O)CC[C@]4(C)C3CC[C@@]21C (stereo partly specified) | 95.7% | 
43 | OC[C@H]1O[C@@](CO)(O[C@@H]2O[C@H](CO)[C@@H](O)[C@H](O)[C@H]2O)[C@@H](O[C@@H]2O[C@H](CO)[C@@H](O)[C@H](O)[C@H]2O)[C@@H]1O | 82.4% | 
44 | CN(C)CC/C=C1\c2ccccc2Sc2ccc(Cl)cc21 | 110% | 
45 | CCC(C)C(=O)OC1[C@@H]2CC3=C4CC(=O)O[C@@H](c5ccoc5)[C@]4(C)CCC3C(C)(C2=O)[C@@H](CC(=O)OC)C1(C)C (stereo partly specified) | 125% | 
46 | COc1ccc2cc1Oc1ccc(cc1)C[C@H]1c3c(cc4c(c3Oc3cc5c(cc3OC)CCN(C)[C@@H]5C2)OCO4)CCN1C | 115% | 
47 | Cc1cc(=O)n(-c2ccccc2)n1C | 110% | 
48 | O=C(CCBr)N1CCN(C(=O)CCBr)CC1 | 107% | 
49 | CC(O)(P(=O)(O)O)P(=O)(O)O | 119% | 
50 | CCOc1ccc(Cc2nccc3cc(OCC)c(OCC)cc23)cc1OCC | 109% | 
51 | Cc1cc(O)c(C)c(O)c1C(=O)O | 121% | 
52 | C=C1CC[C@@]2(OC1)O[C@H]1CC3C4CC=C5C[C@@H](O)C[C@@H](O)[C@]5(C)C4CC[C@]3(C)[C@H]1[C@@H]2C (stereo partly specified) | 113% | 
53 | Cc1ccccc1OCC(O)CO (stereo unspecified) | 95.2% | 
54 | CC(=O)O[C@]1(C)CC[C@@]23CC1C(C)(C)[C@@H]2CC[C@H]3C | 102% | 

Row | Compound | activity remaining [1] | remaining activity [2] [%]
55 | COc1ccc2c(c1)OC[C@@H](Cc1ccc(OC)c(OC)c1)[C@H]2O | 109% | 
56 | N[C@@H]1[C@@H](O)[C@H](O)[C@@H](CO)O[C@H]1O | 80.8% | 
57 | CCCCCCCCCCCCCCCCCCOCC(O)CO (stereo unspecified) | 104% | 
58 | COc1ccc([C@H]2COc3c(ccc(O)c3OC)C2)c(OC)c1O | 89.5% | 
59 | C=CC[C@@H]1/C=C(\C)C[C@H](C)C[C@H](OC)[C@H]2O[C@@](O)(C(=O)C(=O)N3CCCC[C@H]3C(=O)O[C@H](/C(C)=C/[C@@H]3CC[C@@H](O)[C@H](OC)C3)[C@H](C)[C@@H](O)CC1=O)[C@H](C)C[C@@H]2OC | 105% | 
60 | O=C(O)C1(O)C[C@@H](O)C(O)[C@H](O)C1 (stereo partly specified) | 89.8% | 
61 | C[C@H](CCC(=O)O)[C@H]1CCC2C3C(=O)CC4CC(=O)CC[C@]4(C)C3CC(=O)[C@@]21C (stereo partly specified) | 122% | 
62 | O=C1c2ccccc2C(=O)c2c(O)c(O)cc(O)c21 | 118% | 
63 | C[C@H](CC(=O)C1OC1(C)C)[C@H]1C(=O)C[C@@]2(C)C3=CCC4C(C)(C)[C@@H](O[C@@H]5OC[C@@H](O)[C@H](O)[C@H]5O)CC[C@@]45C[C@@]35[C@@H](O)C[C@]12C (stereo partly specified) | 91.8% | 
64 | CC(=O)CC(c1ccccc1)c1c(O)c2ccccc2oc1=O (stereo unspecified) | 118% | 
65 | COc1ccc(-c2cc(=O)c3c(OC(C)=O)cc(OC(C)=O)cc3o2)cc1 | 108% | 
66 | COc1cc(-c2coc3cc(OC)c(OC)c(OC)c3c2=O)cc(OC)c1OC | 121% | 
67 | CC1/C(=N/O)C[C@@H]2C[C@H]1C2(C)C (stereo partly specified) | 110% | 
68 | CO[C@]12C[C@@H](COC(=O)c3cncc(Br)c3)CN(C)[C@@H]1Cc1cn(C)c3cccc2c13 | 108% | 
69 | CN(C)CCc1c[nH]c2ccc(CS(=O)(=O)N3CCCC3)cc12 | 128% | 
70 | Nc1nc2ncc(=O)[nH]c2c(=O)[nH]1 | 121% | 
71 | CCCCCCCCCCCCC[N+](C)(C)Cc1ccccc1 | 104% | 
72 | CC1(C)C2C[C@@H](O)[C@]3(C)C(CC[C@@]4(C)[C@H](c5ccoc5)OC(=O)C5OC543)[C@@]2(C)C(=O)C[C@H]1O (stereo partly specified) | 108% | 
73 | O=C(O[C@@H]1Cc2c(O)cc(O)cc2O[C@@H]1c1cc(=O)c(O)c2c(O)c(O)cc([C@H]3Oc4cc(O)cc(O)c4C[C@H]3O)c2c1)c1cc(O)c(O)c(O)c1 | 106% | 
74 | CN(C)CCC(c1ccc(Br)cc1)c1ccccn1 (stereo unspecified) | 123% and 96.1% | 
75 | CC1(O)CC2C(CC1O)C2(C)C (stereo unspecified) | 125% | 
76 | CCC(=O)OC1[C@@H]2CC3=C4CC(=O)O[C@@H](c5ccoc5)[C@]4(C)CCC3C(C)(C2=O)[C@@H](CC(=O)OC)C1(C)C (stereo partly specified) | 121% | 
77 | Cc1cc(O)c2c(c1O)C(=O)c1c(O)cc(C)c(O)c1C2=O | 100% | 
78 | OC(c1cc(C(F)(F)F)nc2c(C(F)(F)F)cccc12)C1CCCCN1 (stereo unspecified) | 120% | 
79 | C=C1C(=O)O[C@@H]2C[C@@]3(C)CCC[C@H](C)C3=C[C@H]12 | 97.8% | 
80 | CCCCOc1cc(CC2CNC(=O)N2)ccc1OC (stereo unspecified) | 115% | 110
